In PubChem BioAssay (NCI):
Compounds without any hit were thinned out: in the full panel of roughly 83,000, 20% have a hit.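 For each line, cells grew in 96-well plates with the test compound present at a single concentration for 48 hours.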 Values without a mark were called inactive. Active and inactive are the calls of the source. Rule for the calls: active = growth percent below 10; inactive = the rest.

Legend:
Experiment in all cases: NCI-60 one-dose screen, 48 h (100 = growth as untreated, 0 = no growth, -100 = all killed)
Details in all cases: 10 µM unless noted
SR leukemia = system: SR leukemia
RPMI-8226 leukemia = system: RPMI-8226 leukemia
OVCAR-8 ovarian = system: OVCAR-8 ovarian
OVCAR-5 ovarian = system: OVCAR-5 ovarian
OVCAR-4 ovarian = system: OVCAR-4 ovarian
IGROV1 ovarian = system: IGROV1 ovarian
OVCAR-3 ovarian = system: OVCAR-3 ovarian
HS 578T breast = system: HS 578T breast
NCI/ADR-RES ovarian = system: NCI/ADR-RES ovarian
SK-OV-3 ovarian = system: SK-OV-3 ovarian

Compound | growth (SR leukemia) | growth (RPMI-8226 leukemia) | growth (OVCAR-8 ovarian) | growth (OVCAR-5 ovarian) | growth (OVCAR-4 ovarian) | growth (IGROV1 ovarian) | growth (OVCAR-3 ovarian) | growth (HS 578T breast) | growth (NCI/ADR-RES ovarian) | growth (SK-OV-3 ovarian)
COc1ccccc1NC(=O)Nc1ccc(-c2nc3ccccc3o2)cc1 | 69% | 96.7% | 102% | 104% | 95.3% | 104% | 109% | 99% | 98.4% | –
COc1cc2oc(-c3cccc(C(=O)Nc4ccc(C#N)cc4)c3)cc(=O)c2c(O)c1OC | 62.2% | 51.3% | 29.1% | 66.5% | – | 84.6% | 51.3% | 83.4% | – | –
CCn1c(Sc2nnc(NC(C)=O)s2)nc2c1c(=O)n(C)c(=O)n2C | 98.1% | 118% | 99.7% | 90.3% | 101% | 98.2% | 93.1% | 86.2% | 89.5% | –
CC(=O)c1sc(-c2ccccc2)cc1N | 88.4% | 98.1% | 92.8% | 100% | – | 105% | 103% | 89.1% | 105% | 89.6%
CC(=O)C(C(C)=O)c1nc2sc3cc(Cl)ccc3n2c(=N)c1C#N | 33.6% | 60.8% | 90.5% | 94.8% | – | 70.4% | 86.1% | 48.5% | 88.3% | 93.8%
CCc1cc(Cc2cc(CC)cc(C(C)(C)C)c2O)c(O)c(C(C)(C)C)c1 | -13.6% (active) | 7.4% (active) | 20.4% | – | 14.3% | 36.3% | 32.1% | – | – | 20.6%
COc1cc(NC(=O)c2cccc(-c3cc(=O)c4c(OC)c(OC)c(OC)cc4o3)c2)cc(OC)c1OC | 29.8% | 0.302% (active) | 30.9% | 86% | 74.8% | 51.8% | 40.8% | 9.2% (active) | 51.1% | –
Cc1nc(Nc2ccc(NC(=S)Nc3ccccc3)cc2)nc2nc(Nc3cccc(Cl)c3)[nH]c(=O)c12 | 62.7% | 57.2% | 97.2% | 101% | – | – | 139% | 67.1% | – | 95.7%
CCCCN1CCN(c2ccc3nc(-c4ccc5nc(-c6cc(OC)c(OC)c(OC)c6)[nH]c5c4)[nH]c3c2)CC1 | 10.7% | 55.9% | 56.2% | 117% | 84.4% | 94.2% | 67% | 45% | 102% | –
Cc1ccc(NSc2ccccc2[N+](=O)[O-])cc1 | 9.72% (active) | 19.9% | 33.1% | 49.7% | – | 38% | 7.41% (active) | 32.2% | 14% | 28.3%
O=C1NC(=S)S/C1=C\N1N=C(c2ccc(Cl)cc2)CC1c1ccc(F)cc1 (stereo unspecified) | 46.9% | 69.7% | 81.3% | 94.7% | 91.4% | 96.2% | 86.4% | 84.8% | 87% | –
CCCCN(CCCC)CCCn1c(=O)c2sc3ncccc3c2n2nnc(-c3ccccc3)c12 | 99.2% | 96.4% | 96.4% | 97.1% | 103% | 80.5% | 120% | 110% | 108% | –
CCN(CC)CCCNC(=O)c1ccc(N)cc1 | 86.6% | 105% | 106% | 97.1% | – | 100% | 111% | 99.2% | 102% | 112%
CCCCCCCC/C=C/CCCCCCCC1=NCC[N+]1(CCO)CCO | 17.4% | 38.6% | 80.6% | 77.5% | – | -8.63% (active) | 59.9% | 88.6% | 94.9% | 88%
CN(C)CN1CCN(c2ccc3nc(-c4ccc5nc(-c6ccc(C(F)(F)F)cc6)[nH]c5c4)[nH]c3c2)CC1 | 17.7% | 19.1% | 53% | 114% | -4.77% (active) | 78.7% | 89.7% | 52.8% | 97.9% | –
Cc1ccc2c(n1)C(=O)C(Oc1ccc(F)cc1)=CC2=O | 64.6% | 43.4% | 87% | 111% | 96.6% | 109% | 73.2% | 105% | 97.1% | –
CC12CC(C#N)CCC1O2 (stereo unspecified) | 98.9% | 106% | 105% | 105% | – | 99.2% | 117% | 105% | 115% | 115%
C=CCOc1cccc(/C=C2\SC(=Nc3ccc(O)cc3)NC2=O)c1 | 17.1% | -14.4% (active) | 27.4% | 27.9% | 32% | 20.3% | 6.17% (active) | 18% | 7.2% (active) | –
N#Cc1c(NC(=O)c2ccccc2I)sc2c1CCCC2 | 38.6% | 46.4% | 51.4% | 70.8% | – | 50.6% | 15.7% | 32.1% | 13.2% | –
CC(C)CCC[C@@H](C)[C@H]1CCC2C3=CCC4C(=O)C=CC(=O)C4C3CC[C@@]21C (stereo partly specified) | 13.2% | 8.72% (active) | 0.168% (active) | 7.74% (active) | – | -63.2% (active) | 2.72% (active) | 8.12% (active) | 7.87% (active) | 10.5%
CC(C)OCCCNCC(=O)Nc1ccc(S(=O)(=O)c2ccc(NC(=O)CNCCCOC(C)C)cc2)cc1 | 61.6% | 92.8% | 105% | 116% | – | 75.9% | 105% | 87.6% | 112% | 111%
NC(=S)c1csc(CCNC(=O)c2ccccc2)n1 | 107% | 102% | 106% | 117% | – | 112% | 113% | 102% | 110% | 101%
O=C1CC(c2ccc3c(c2)OCO3)Nc2cc3c(cc21)OCO3 (stereo unspecified) | 7.67% (active) | 16.5% | 12.7% | 44.7% | – | 50.4% | -5.26% (active) | 19.5% | 13.5% | –
CCOC(=O)c1nnn(C(Cc2ccccc2Cl)C(=O)OCC)c1C (stereo unspecified) | 93.7% | 96.3% | 96.7% | 106% | – | 112% | 111% | 94.3% | 107% | 102%
O=C(/C=C/C12c3ccccc3C(c3ccccc31)C1C(=O)NC(=O)C12)c1ccc(Cl)cc1 (stereo unspecified) | 13.3% | -10.1% (active) | 16% | -2.53% (active) | 30.4% | -38.6% (active) | -57.8% (active) | 11.6% | 4.42% (active) | –
N#Cc1c(N)nc2c(nnn2-c2cccc(C(F)(F)F)c2)c1N | 83.1% | 82.4% | 89.3% | 102% | – | 81.1% | 97.9% | 46.2% | – | 84.9%
O=C(/C=C/C12c3ccccc3C(c3ccccc31)C1C(=O)N(c3ccc(Cl)cc3)C(=O)C12)c1ccccn1 (stereo unspecified) | 13.6% | 3.98% (active) | 21.1% | -43.3% (active) | -6.96% (active) | -36.6% (active) | -71.6% (active) | 13.9% | 8.16% (active) | –
COc1cccc(CCC2CCCN(c3cc(C)nc(N)n3)C2)c1 (stereo unspecified) | 26.7% | 18.4% | 24.4% | 33.9% | – | 31.3% | 11.4% | 56.8% | 6.21% (active) | 40.5%
CCN(CC)CC(O)CNc1c2ccc(Cl)cc2nc2ccc(OC)cc12 (stereo unspecified) | 0.563% (active) | -30.9% (active) | -40.3% (active) | -25.3% (active) | -4.45% (active) | -24.9% (active) | -23.9% (active) | 38.3% | -24.4% (active) | –
Cc1nc(Nc2ccccn2)sc1C(=O)/C=C/c1ccc(Br)cc1 | 16.9% | 42.5% | 78.2% | 95.2% | 81.9% | 77.7% | 48.4% | 77.9% | 57.7% | –
